Measured values published in PubChem BioAssay (Tox21).
“And” between values parts separate entries of the source, which are not always exact repeats. Identical values can stand only once. Records with an inconclusive call do not appear. More than one record can exist for a structure, and the calls need not agree. The source made the active and inactive calls. Unless noted, the call rests on the fitted dose curve; in most records, active means well fitted curve in the direction sought with a large enough effect in the repeat runs; inconclusive means weak or mixed curves; inactive means no such curve, though single readings can be large; an effect the other way counts as inactive or inconclusive.

How the values were obtained:
[1] = qHTS assay to identify small molecule agonists of the RXR signaling pathway - cell viability counter screen (AID 1159529); further: nearly all actives have a fitted effect of over 50% in size; further: potency means the concentration at half of the fitted maximal effect
Procedure, shortened: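 Steps: seed RXR-alpha-UAS-bla HEK 293T cells in assay medium containing 2% charcoal-stripped FBS; incubate 5 hr; add compounds in DMSO; incubate 16 hr at 37 C; after the bla read, add CellTiter-Glo and read luminescence at 30 min.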

[2] = qHTS assay to identify small molecule antagonists of the retinoid acid receptor (RAR) signaling pathway - cell viability counter screen (AID 1159551); further: nearly all actives have a fitted effect of over 35% in size; further: potency means the concentration at half of the fitted maximal effect
Procedure, shortened: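 C3RL4 cells were seeded overnight at 37 C, then treated with compounds plus 1 uM (final) retinol for 6 h at 37 C. Viability was read as ATP by CellTiter-Glo luminescence after 30 min at room temperature.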

[3] = qHTS assay to identify small molecule antagonists of the estrogen related receptor (ERR) signaling pathway from Tox21 library - cell viability counter screen (AID 1224834); further: nearly all actives have a fitted effect of over 30% in size; further: potency means the concentration at half of the fitted maximal effect
Procedure, shortened: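 ERR reporter cells were plated 6 h before compound addition, then exposed to test compounds in DMSO for 17.5 h at 37 C. Viability was read as CellTiter-Fluor fluorescence after a 30-minute incubation at 37 C.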

[4] = biological target: Luciferin 4-monooxygenase (Photinus pyralis) (UniProt P08659); assay: qHTS assay to identify small molecule inhibitors of firefly luciferase (AID 1224835); further: nearly all actives have a fitted effect of over 25% in size; further: potency means the concentration at half of the fitted maximal effect
Procedure, shortened: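 Quantitative HTS format; KM concentrations of both substrates. Purified P. pyralis FLuc activity quantified from luminescence images.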

[5] = qHTS assay to identify small molecule agonists of the constitutive androstane receptor (CAR) signaling pathway - cell viability counter screen (AID 1224836); further: nearly all actives have a fitted effect of over 45% in size; further: potency means the concentration at half of the fitted maximal effect
Procedure, shortened: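 Cells were seeded and incubated 4 hrs. Compounds were added across 15 concentrations together with PK11195 at 0.75 uM final. Plates were incubated 23 hrs at 37 C. CellTiter-Fluor was added and fluorescence measured.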

[6] = qHTS assay to identify small molecule antagonists of the constitutive androstane receptor (CAR) signaling pathway - cell viability counter screen (AID 1224837); further: nearly all actives have a fitted effect of over 45% in size; further: potency means the concentration at half of the fitted maximal effect
Procedure, shortened: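 HepG2 cells stably expressing hCAR and a CYP2B6-2.2kb reporter were plated and pre-incubated 4 hr at 37 C/5% CO2, then given compounds at 15 concentrations plus 50 nM CITCO (final). After 23 hr, viability was read by CellTiter-Fluor fluorescence.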

[7] = biological target: Nuclear receptor subfamily 1 group I member 3 (Homo sapiens) (UniProt Q14994); assay: qHTS assay to identify small molecule antagonists of the constitutive androstane receptor (CAR) signaling pathway (AID 1224838); further: nearly all actives have a fitted effect of over 40% in size; further: potency means the concentration at half of the fitted maximal effect
Procedure, shortened: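 HepG2 cells stably co-transfected with hCAR and a CYP2B6-2.2kb luciferase reporter were seeded 4 h before compound addition at 15 concentrations. Cells were stimulated with 50 nM CITCO (final) for 24 h at 37 C; luciferase luminescence was then read.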

[8] = biological target: Nuclear receptor subfamily 1 group I member 3 (Homo sapiens) (UniProt Q14994); assay: qHTS assay to identify small molecule agonists of the constitutive androstane receptor (CAR) signaling pathway (AID 1224839); further: nearly all actives have a fitted effect of over 15% in size; further: potency means the concentration at half of the fitted maximal effect
Procedure, shortened: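 Cells were plated and incubated 4 hrs, then dosed with compounds at 15 concentrations. PK11195 was added to 0.75 uM final. After 24 hrs at 37 C, luciferase luminescence was measured.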

[9] = qHTS assay to identify small molecule antagonists of the estrogen related receptor signaling pathway with the pleiotropic PPARgamma coactivator (PGC) from Tox21 10K library - cell viability counter screen (AID 1224840; active means well fitted cell-killing curve with a large enough effect in the repeat runs, not every such curve was filed as active; further: nearly all actives have a fitted effect of over 40% in size; further: potency means the concentration at half of the fitted maximal effect)
Procedure, shortened: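 PGC/ERR cells were seeded at 2,000 cells/well and left 6 hours at 37 C/5% CO2 before pin-tool addition of compounds in DMSO. After 17.5 hours at 37 C, CellTiter-Fluor was added and fluorescence read 30 minutes later.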

[10] = qHTS assay to identify small molecule antagonists of the retinoic acid receptor (RAR) signaling pathway (AID 1159552; further: nearly all actives have a fitted effect of over 50% in size; further: potency means the concentration at half of the fitted maximal effect)
Procedure, shortened: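 Retinol at 1 uM final stimulated RARE-luciferase expression in C3RL4 cells exposed to test compounds for 6 hr at 37 C. Reduced luminescence, read 30 min after detection reagent, indicated pathway antagonism.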

[11] = qHTS assay to identify small molecule agonists of the retinoic acid receptor (RAR) signaling pathway (AID 1159553); further: potency means the concentration at half of the fitted maximal effect
Procedure, shortened: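 C3RL4 cells carrying a RARE luciferase reporter were plated overnight at 37 C, then exposed to compounds in DMSO for 6 hr at 37 C and 5% CO2. Luminescence was read 30 min after luciferase reagent addition at room temperature.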

[12] = qHTS assay to identify small molecule antagonists of the estrogen related receptor signaling pathway with the pleiotropic PPARgamma coactivator (PGC) from Tox21 10K library (AID 1224841; call rule not given here; further: actives are mostly falling curves and most rising ones were filed inactive; nearly all actives have a fitted effect of over 50% in size; further: potency means the concentration at half of the fitted maximal effect)
Procedure, shortened: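 PGC/ERR reporter cells were seeded at 2,000 cells/well and held 6 hours at 37 C/5% CO2 before pin-tool addition of compounds in DMSO. After 18 hours at 37 C, One-Glo was added and luminescence read after 30 minutes at room temperature.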

[13] = qHTS assay to identify small molecule agonists of the estrogen related receptor signaling pathway with the pleiotropic PPARgamma coactivator (PGC) from Tox21 10K library (AID 1224842); further: nearly all actives have a fitted effect of over 15% in size
Procedure, shortened: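 PGC/ERR reporter cells (NTP line) were seeded 2,000 per well, rested 6 h at 37 C/5% CO2, then pin-dosed with compounds in DMSO for 18 h at 37 C; luciferase read by One-Glo luminescence after 30 min at room temperature.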

Measured: Potency

Sequence of Luciferin 4-monooxygenase (Photinus pyralis) (P08659 whole entry, looked up): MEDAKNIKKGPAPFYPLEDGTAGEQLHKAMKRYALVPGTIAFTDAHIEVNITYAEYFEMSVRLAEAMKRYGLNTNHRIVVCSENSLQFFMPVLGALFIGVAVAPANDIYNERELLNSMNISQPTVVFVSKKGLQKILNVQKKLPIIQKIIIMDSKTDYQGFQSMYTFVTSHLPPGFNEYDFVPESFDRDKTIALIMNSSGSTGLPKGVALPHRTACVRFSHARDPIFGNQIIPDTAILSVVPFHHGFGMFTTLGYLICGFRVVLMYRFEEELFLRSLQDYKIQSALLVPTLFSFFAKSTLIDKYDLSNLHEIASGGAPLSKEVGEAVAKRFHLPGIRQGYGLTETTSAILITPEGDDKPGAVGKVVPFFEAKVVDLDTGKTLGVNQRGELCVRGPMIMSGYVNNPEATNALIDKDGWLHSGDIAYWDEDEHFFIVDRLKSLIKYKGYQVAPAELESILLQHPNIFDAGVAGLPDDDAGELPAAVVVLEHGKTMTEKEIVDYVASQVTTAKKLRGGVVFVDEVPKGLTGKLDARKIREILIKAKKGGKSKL
Sequence of Nuclear receptor subfamily 1 group I member 3 (Homo sapiens) (Q14994 whole entry, looked up): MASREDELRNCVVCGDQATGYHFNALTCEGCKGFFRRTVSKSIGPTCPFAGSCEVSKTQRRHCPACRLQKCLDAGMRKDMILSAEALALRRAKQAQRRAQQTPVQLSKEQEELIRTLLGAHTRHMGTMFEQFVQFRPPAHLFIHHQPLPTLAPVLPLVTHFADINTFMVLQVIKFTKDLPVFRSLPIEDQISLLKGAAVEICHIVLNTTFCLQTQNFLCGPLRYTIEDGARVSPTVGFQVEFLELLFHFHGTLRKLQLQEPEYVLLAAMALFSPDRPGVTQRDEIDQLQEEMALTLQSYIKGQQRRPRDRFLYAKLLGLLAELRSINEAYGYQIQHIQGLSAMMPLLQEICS

O=S1(=O)OC(c2cc(Br)c(O)c(Br)c2)(c2cc(Br)c(O)c(Br)c2)c2ccccc21
inactive: [1] | [8]
active: [2] 19.9 µM | [3] 25 µM | [4] 10.3 µM | [5] 25 µM | [6] 28.1 µM | [7] 25 µM | [9] 25 µM

CCCC(=O)Cl
not listed: [7] | [8] | [12] | [13]
inactive: all other assays above

CCCCCCC#N
not listed: [7] | [8] | [12] | [13]
inactive: all other assays above

CCOP(=S)(Oc1ccc([N+](=O)[O-])cc1)c1ccccc1 (centres undefined)
not listed: [8] | [10]
inactive: all other assays above

O=C(O)COc1ccc(Cl)cc1
not listed: [6] | [10]
inactive: all other assays above

C=CCOC(C)=O
active: [11] 75.9 µM
not listed: [7] | [8] | [12] | [13]
inactive: all other assays above

CCCCCCCCCC(=O)O[C@H]1CC[C@H]2[C@@H]3CCC4=CC(=O)CC[C@@H]4[C@H]3CC[C@]12C
not listed: [8] | [11] | [12] | [13]
inactive: all other assays above

CC(C)(OO)c1ccccc1
not listed: [6] | [7] | [8]
inactive: all other assays above

CCOP(=S)(OCC)SCn1nnc2ccccc2c1=O
active: [3] 43.3 µM
not listed: [8] | [9] | [10] | [12]
inactive: all other assays above

CC[C@H]1C[C@H]2[C@@H]3CCC4=CC(=O)CC[C@@H]4[C@H]3CC[C@]2(C)[C@H]1O
not listed: [3] | [4] | [11] | [12]
inactive: all other assays above

BrCC(Br)C1CCC(Br)C(Br)C1 (centres undefined)
not listed: [8] | [10] | [12] | [13]
inactive: all other assays above

CCCN(CCCl)c1c([N+](=O)[O-])cc(C(F)(F)F)cc1[N+](=O)[O-]
not listed: [6] | [8] | [10]
inactive: all other assays above

[O-][Cl+]O
not listed: [7] | [8]
inactive: all other assays above

IC(I)=C(I)I
active: [1] 12.3 µM | [2] 30.6 µM | [10] 2.73 µM | [3] 27.3 µM | [5] 30.6 µM | [6] 27.3 µM | [7] 12.2 µM | [9] 24.3 µM | [12] 21.7 µM
inactive: [4] | [13]

CCOC(=O)COc1cc(-c2nn(C)c(OC(F)F)c2Cl)c(F)cc1Cl
not listed: [10]
inactive: all other assays above

CN1C[C@H](CNC(=O)OCc2ccccc2)C[C@@H]2c3cccc4c3c(cn4C)C[C@H]21
not listed: [3] | [12] | [13]
inactive: all other assays above

CCOP(=S)(OCC)Oc1nc(Cl)c(Cl)cc1Cl
active: [1] 21.9 µM and 49 µM | [8] 27.4 µM and 30.6 µM
61.3 µM (active) and inactive: [2]
inactive: [3] | [4] | [5] | [6] | [7] | [9]

C(=NC1CCCCC1)=NC1CCCCC1
active: [7] 10.9 µM and 21.7 µM | [9] 38.8 µM | [12] 13.7 µM
inactive: [1] | [2] | [11] | [4] | [8] | [13]

O=C1C(=O)c2cccc3cccc1c23
active: [8] 61.1 µM
inactive: [1] | [2] | [4] | [5] | [6] | [7] | [9]

CCOc1nc(F)cc2nc(S(=O)(=O)Nc3c(Cl)cccc3Cl)nn12
not listed: [6] | [10] | [11] | [12] | [13]
inactive: all other assays above

[CH3][Sn]([CH3])([Cl])[Cl]
active: [3] 62.1 µM | [12] 69.7 µM and 43.3 µM
not listed: [8] | [10] | [11]
inactive: all other assays above

N#CCC#N
active: [5] 48.6 µM | [7] 61.1 µM
inactive: [1] | [2] | [4] | [8]

CC(=O)CCC(C)=O
not listed: [6] | [10] | [11] | [12] | [13]
inactive: all other assays above

CCCCC(O)(Cn1cncn1)c1ccc(Cl)cc1Cl (centres undefined)
active: [1] 54.9 µM | [3] 54.4 µM | [6] 61.1 µM | [9] 54.4 µM | [12] 48.5 µM
inactive: [4] | [7] | [13]

CCOc1ccc(C(C)(C)COCc2cccc(Oc3ccccc3)c2)cc1
not listed: [8] | [10] | [11] | [12] | [13]
inactive: all other assays above

O=C(CBr)Nc1ccc(Cl)cc1C(=O)c1ccccc1F
active: [8] 26.6 µM
not listed: [6] | [10] | [11]
inactive: all other assays above

CN1[C@@H]2CC[C@H]1CC(OC(=O)c1cc(Cl)cc(Cl)c1)C2 (some centres undefined)
not listed: [1] | [7] | [8] | [12] | [13]
inactive: all other assays above

Cc1c(F)c(F)c(COC(=O)C2C(/C=C(\Cl)C(F)(F)F)C2(C)C)c(F)c1F (centres undefined)
inactive: [1] | [2] | [3] | [4] | [5] | [6] | [9]

O=NN1CCCCCC1
inactive: [2] | [10] | [3] | [4] | [5] | [6] | [9]

O=C(N[C@H](c1ccccc1)[C@@H]1CN2CCC1CC2)c1c(Cl)ccc(C(F)(F)F)c1Cl
inactive: [1] | [2] | [4] | [8] | [13]
active: [3] 49.3 µM | [5] 98.4 µM | [7] 13.9 µM | [12] 31.1 µM

CC(=O)C(C)(C)C
not listed: [1] | [8]
inactive: all other assays above
